The values below come from PubChem BioAssay (NCATS).

Records with an inconclusive call do not appear. Activity calls are given as the source filed them. Calls come from the whole dose curve; as a rule, active = well fitted cell-killing curve with a large enough effect; inconclusive = small, poorly fitted or top-dose-only effect, or effect the other way; inactive = no such curve, though single readings can be large or run the other way.
Potency is the fitted concentration of half-maximal effect.

This experiment is described as follows: Viability qHTS for spleen associated tyrosine kinase inhibitor (SYKi) drug resistant MV4-11 cells (AID 1963824). Note: nearly all actives have a fitted effect of over 35% in size. Particulars: SYKi-resistant MV4-11 viability, CellTiter-Glo, 72 h; series mostly up to 45 µM. The method in brief: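 CellTiter-Glo luminescence, read 10 min after reagent addition, reports viability after a 72 hr compound exposure. Cells are an MV4-11 line made resistant to SYK inhibition, seeded at 500 per well onto compound-containing plates.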
`C/C=C/C=C/c1cc2c(C=O)c(O)c(CC=C(C)C)cc2o1`: the Potency is 18.4 µM (active). With `C=C1C(=O)O[C@@H]2C[C@]3(C)[C@@H](CCC(C)=O)[C@@H]3C[C@H]12`, the Potency was 18.4 µM (active).

As for `COC(=O)C1=COC(OC2OC(CO)C(O)C(O)C2O)C2C1CC(OC(=O)C(O)CC(=O)O)C2C` (centres undefined), the Potency entry is “inactive”. Consider `COC1CC(OC2CCC3(C)C(=CCC4C3CCC3(C)C(C(C)O)CCC43O)C2)OC(C)C1OC1OC(C)C(OC2OC(COC3OC(COC4OC(CO)C(O)C(O)C4O)C(O)C(O)C3O)C(O)C(O)C2O)C(OC)C1O` (centres undefined), for which the viability, % of control was 97.1% [at 9.25 µM] (inactive).

Take `O=C(/C=C/c1nc2ccccc2[nH]1)c1c(-c2ccccc2)c2cc(Cl)ccc2[nH]c1=O`: the Potency was 0.291 µM (active).

As to `C=C1CC2C3(C)C(O)CC(=O)C(C)(C)C3C(O)C(OC(C)=O)C2(C)C2C(=O)OC(C)(C(=O)OC)C(=O)C12C` (centres undefined), the Potency is 6.32 µM (active).

As to `CC(=O)OCC(=O)[C@@]12O[C@@H]1C[C@H]1[C@@H]3CC=C4C[C@@H](O)CC[C@]4(C)[C@H]3CC[C@@]12C`, the Potency is 18.4 µM (active). The same measure, in the same setting: next, `CC1(CO)CC(O)[C@]2(C(=O)O)CCC34CC3(C=CC3[C@]5(C)C(CC[C@]34C)C(C)(CO)[C@@H](O)[C@H](O)[C@@H]5O)C2C1` (some centres undefined): 11.2 µM (active); `COC(=O)C1(O)C(OC(C)=O)CCC2C3(CC(c4ccoc4)OC3=O)C(C)=CCC21C(=O)OC` (centres undefined): “inactive”. The same measure, in the same setting: in the case of `CC(=O)OC[C@]12[C@H](OC(C)=O)C(=O)[C@@H]3[C@@H](OC(C)=O)[C@@]14O[C@@]3(C)COC(=O)c1cccnc1[C@@H](C)[C@H](C)C(=O)O[C@@H]([C@H](OC(C)=O)[C@@H]2OC(C)=O)[C@]4(C)O` it was “inactive”; in that of `Cc1ccnc(NC(=O)C(C)c2cccc(C(=O)c3ccccc3)c2)c1` (centres undefined), 23.1 µM (active). On the same count and under the same terms, in the case of `NS(=O)(=O)Nc1ncnc(OCCOc2ncc(Br)cn2)c1-c1ccc(Br)cc1` it was 14.6 µM (active). With `Cc1ccccc1-n1c([C@H](C)Nc2nc(N)nc3nc[nH]c23)nc2cccc(C)c2c1=O`, the Potency is 2.91 µM (active). Same read-out and setting: next, `O=C(NO)c1cnc(N2CCN(S(=O)(=O)c3ccc4ccccc4c3)CC2)nc1`: “inactive”. Same read-out and setting: next, `CCn1c(=O)n([C@H]2CCCN(c3nccc(-c4cc5ccccc5o4)n3)C2)c2ccccc21`: 23.1 µM (active). Still for that read-out and setting: next, `C=C1C(=O)O[C@@H]2/C=C(/C)CC3C=C(C[C@H](OC(=O)/C(C)=C\C)[C@@H]12)C(=O)O3` (some centres undefined): 2.55 µM (active); `c1cc(NC2CCNCC2)nc(-c2cnc3ccccn23)c1`: 0.0206 µM (active). For the compound `O=C1OC2(c3ccc(O)cc3Oc3cc(O)ccc32)c2ccccc21`, the Potency result was “inactive”.

In the case of `CC1=C2CC(C)(C)CC2C(O)C2=C(C1)C(=O)OC2O` (centres undefined), the Potency entry is “inactive”.

On to `CC(C)C[C@@H]1NC(=O)[C@@H](Cc2ccccc2)NC(=O)C(CCCCCC(=O)C2CO2)NC(=O)[C@@H]2CCCCN2C1=O` (some centres undefined), for which the Potency was 0.0126 µM (active). Take `CNC(C)C(=O)NC(C(=O)N1CCCC1c1nc(C(=O)c2ccc(F)cc2)cs1)C1CCCCC1` (centres undefined): the Potency was 2.59 µM (active). For the compound `CC1(CO)CCCC2(C)C3COC(=O)C3=CC(O)C12` (centres undefined), the Potency entry was “inactive”.

For `OCC(O)CCO/N=C1/C(c2c(O)[nH]c3ccccc23)=Nc2ccccc21` (centres undefined), the Potency is 0.0517 µM (active).

In the case of `C=C(CO[C@@H]1O[C@H](CO[C@@H]2OC[C@](O)(CO)[C@H]2O)[C@@H](O)[C@H](O)[C@H]1O)C1Cc2cc(C(C)=O)ccc2O1` (some centres undefined), the Potency result is “inactive”. Regarding `COC1CC(O[C@H]2CC[C@@]3(C)C(=CC[C@]4(O)C3[C@H](O)[C@@H](O)[C@]3(C)[C@@H]([C@H](C)O)CC[C@@]34O)C2)OC(C)C1OC1CC(OC)C(OC2CC(OC)C(OC3OC(C)C(OC4OC(CO)C(O)C(O)C4O)C(OC)C3O)C(C)O2)C(C)O1` (some centres undefined), the viability, % of control was 76.2% [at 9.25 µM] (inactive). In the case of `O=C(/C=C/n1cnc(-c2cc(C(F)(F)F)cc(C(F)(F)F)c2)n1)NNc1cnccn1`, the Potency was 1.46 µM (active). Still for that read-out and setting: next, `C=C1CC[C@@H]2[C@@](C)(CO[C@@H]3O[C@H](CO)[C@@H](O)[C@H](O)[C@H]3O)[C@H](O)CC[C@@]2(C)[C@@H]1CC/C(C)=C/CO[C@@H]1O[C@H](CO)[C@@H](O)[C@H](O)[C@H]1O`: “inactive”; `COc1cc(/C=C/c2cc(O)cc(O[C@@H]3O[C@H](CO)[C@@H](O)[C@H](O)[C@H]3O)c2)ccc1O`: “inactive”. The same measure, in the same setting: next, `CC1(C)C[C@H]2C=C(C=O)[C@]3(C(=O)O)C[C@]3(C)[C@H]2C1`: “inactive”.
